Structures can show the parent of a compound that is named as a salt.
The compounds below were run on Saccharomyces cerevisiae (assay: fraction of cells in G1 phase (DNA content, flow cytometry); higher = more cells with unreplicated DNA (G1 delay)). Details: temperature: 30 C; YPD; BY4741 PDR5+ SNQ2+; drug added to: actively dividing cells; 4.33 h.
Description: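 S. cerevisiae cultures in YPD at 30°C were treated with each drug of the Enzo FDA-approved library at 20 µg/ml (final µM given per drug). Cells were fixed after 6–7 h (S1) or 6 h (S2), or after 4.33 h for BY4741 (S3), then stained with SYTOX Green. %G1 is the Dean-Jett-Fox G1 peak area divided by the G1+G2/M peak areas, written as a fraction and averaged over at least two independent experiments. DMSO reference: mean ~0.49; >0.60 is called High G1 and <0.3876 Low G1. Scale: lower means mitotic delay.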

| SMILES | fraction of cells in G1 phase |
| --- | --- |
| CCc1nn(CCCN2CCN(c3cccc(Cl)c3)CC2)c(=O)n1CCOc1ccccc1 [Nefazodone] (42.5515 µM) | 0.422 |
| CC(C)COCC(CN(Cc1ccccc1)c1ccccc1)N1CCCC1 (stereo unspecified) [Bepridil] (48.4262 µM) | 0.391 |
| CN1CCN(C2=Nc3cc(Cl)ccc3Nc3ccccc32)CC1 [Clozapine] (61.1935 µM) | 0.437 |
| CC(C)(C)C(=O)C(Oc1ccc(Cl)cc1)n1ccnc1 (stereo unspecified) [Climbazole] (68.3135 µM) | 0.496 |
| CCOC(=O)C1=C(COCCN)NC(C)=C(C(=O)OC)C1c1ccccc1Cl (stereo unspecified) [Amlodipine] (48.9134 µM) | 0.481 |

Same assay, conditions: temperature: 30 C; YPD; JTY2953 pdr5 snq2 (sensitized); drug added to: actively dividing cells; 6 h

| SMILES | fraction of cells in G1 phase |
| --- | --- |
| CCc1nn(CCCN2CCN(c3cccc(Cl)c3)CC2)c(=O)n1CCOc1ccccc1 [Nefazodone] (42.5515 µM) | 0.688 |
| O=C1Nc2ccc(Cl)cc2[C@@](C#CC2CC2)(C(F)(F)F)O1 [Efavirenz] (63.355 µM) | 0.4 |
| CC(C)COCC(CN(Cc1ccccc1)c1ccccc1)N1CCCC1 (stereo unspecified) [Bepridil] (48.4262 µM) | 0.637 |
| CCN(CC)CCOc1ccc(C(=C(Cl)c2ccccc2)c2ccccc2)cc1 [Clomiphene citrate] (49.2645 µM) | 0.388 |
| CC(C)(C)C(=O)C(Oc1ccc(Cl)cc1)n1ccnc1 (stereo unspecified) [Climbazole] (68.3135 µM) | 0.833 |
| CC(C)(C)c1ccc(C(O)CCCN2CCC(C(O)(c3ccccc3)c3ccccc3)CC2)cc1 (stereo unspecified) [Terfenadine] (42.4008 µM) | 0.324 |
| CCOC(=O)C1=C(COCCN)NC(C)=C(C(=O)OC)C1c1ccccc1Cl (stereo unspecified) [Amlodipine] (48.9134 µM) | 0.673 |
| CC/C(=C(\c1ccccc1)c1ccc(OCCN(C)C)cc1)c1ccccc1 [Tamoxifen citrate] (53.8319 µM) | 0.385 |
| CCN(CC)C(=S)SSC(=S)N(CC)CC [Disulfiram] (67.4445 µM) | 0.466 |

Same assay, conditions: temperature: 30 C; YPD; JTY2953 pdr5 snq2 (sensitized); drug added to: cultures diluted from stationary phase; 6-7 h

| SMILES | fraction of cells in G1 phase |
| --- | --- |
| COc1cc(C(=O)OCCCN2CCCN(CCCOC(=O)c3cc(OC)c(OC)c(OC)c3)CC2)cc(OC)c1OC [Dilazep] (33.074 µM) | 0.47 |
| CCc1nn(CCCN2CCN(c3cccc(Cl)c3)CC2)c(=O)n1CCOc1ccccc1 [Nefazodone] (42.5515 µM) | 0.721 |
| COc1cc(C)c(/C=C/C(C)=C/C=C/C(C)=C/C(=O)O)c(C)c1C [Acitretin] (61.2745 µM) | 0.563 |
| O=C1Nc2ccc(Cl)cc2[C@@](C#CC2CC2)(C(F)(F)F)O1 [Efavirenz] (63.355 µM) | 0.879 |
| CN/C(=N\CCSCc1nc[nH]c1C)NC#N [Cimetidine] (79.2571 µM) | 0.5 |
| CC1(C)C[C@@H]1C(=O)N/C(=C\CCCCSC[C@H](N)C(=O)O)C(=O)O [Cilastatin] (55.7942 µM) | 0.484 |
| CCCCc1ncc(/C=C(\Cc2cccs2)C(=O)O)n1Cc1ccc(C(=O)O)cc1 [Eprosartan] (47.1117 µM) | 0.493 |
| CC(C)COCC(CN(Cc1ccccc1)c1ccccc1)N1CCCC1 (stereo unspecified) [Bepridil] (48.4262 µM) | 0.601 |
| CN1CCN(C2=Nc3cc(Cl)ccc3Nc3ccccc32)CC1 [Clozapine] (61.1935 µM) | 0.319 |
| C[C@H]1[C@H](OC(=O)CCC(=O)O)O[C@@H]2O[C@@]3(C)CC[C@H]4[C@H](C)CC[C@@H]1[C@@]24OO3 [Artesunate] (52.025 µM) | 0.556 |
| C[C@H](CCC(=O)NCCS(=O)(=O)O)[C@H]1CC[C@H]2[C@@H]3[C@H](O)C[C@@H]4C[C@H](O)CC[C@]4(C)[C@H]3C[C@H](O)[C@]12C [Taurocholic acid, sodium salt hydrate] (38.7811 µM) | 0.491 |
| COc1ccc(CC2c3cc(OC)c(OC)cc3CC[N+]2(C)CCC(=O)OCCCCCOC(=O)CC[N+]2(C)CCc3cc(OC)c(OC)cc3C2Cc2ccc(OC)c(OC)c2)cc1OC (stereo unspecified) [Atracurium besylate] (21.5246 µM) | 0.474 |
| CC(c1cc2ccccc2s1)N(O)C(N)=O (stereo unspecified) [Zileuton] (84.6401 µM) | 0.53 |
| N=C(N)N1CCc2ccccc2C1 [Debrisoquin sulfate] (114.132 µM) | 0.513 |
| CN1CCN2c3ccccc3Cc3ccccc3C2C1 (stereo unspecified) [Mianserin hcl] (75.6505 µM) | 0.471 |
| C[C@]12C=CC(=O)C=C1CC[C@@H]1[C@@H]2C(=O)C[C@@]2(C)[C@H]1CC[C@]2(O)C(=O)CO [Prednisone] (55.7976 µM) | 0.496 |
| CCN(CC)CCOc1ccc(C(=C(Cl)c2ccccc2)c2ccccc2)cc1 [Clomiphene citrate] (49.2645 µM) | 0.88 |
| CCCc1nc(C)c2c(=O)nc(-c3cc(S(=O)(=O)N4CCN(CC)CC4)ccc3OCC)[nH]n12 [Vardenafil] (40.9322 µM) | 0.511 |
| COc1cc(Cc2cnc(N)nc2N)cc(OC)c1OC [Trimethoprim] (68.8884 µM) | 0.486 |
| C[N+](C)(C)CCOC(N)=O [Carbamylcholine Cl] (135.871 µM) | 0.506 |
| Clc1ccc2c(c1)C(N1CCNCC1)=Nc1ccccc1O2 [Amoxapine] (63.737 µM) | 0.581 |
| CC(C)(C)C(=O)C(Oc1ccc(Cl)cc1)n1ccnc1 (stereo unspecified) [Climbazole] (68.3135 µM) | 0.719 |
| CC(C)(C)c1ccc(C(O)CCCN2CCC(C(O)(c3ccccc3)c3ccccc3)CC2)cc1 (stereo unspecified) [Terfenadine] (42.4008 µM) | 0.776 |
| CCOC(=O)C1=C(COCCN)NC(C)=C(C(=O)OC)C1c1ccccc1Cl (stereo unspecified) [Amlodipine] (48.9134 µM) | 0.768 |
| CC/C(=C(\c1ccccc1)c1ccc(OCCN(C)C)cc1)c1ccccc1 [Tamoxifen citrate] (53.8319 µM) | 0.896 |
| CC[C@]1(O)C[C@@H]2CN(CCc3c([nH]c4ccccc34)[C@@](C(=O)OC)(c3cc4c(cc3OC)N(C)[C@H]3[C@@](O)(C(N)=O)[C@H](O)[C@]5(CC)C=CCN6CC[C@]43[C@@H]65)C2)C1 [Vindesine] (26.5271 µM) | 0.478 |
| CCN(CC)C(=S)SSC(=S)N(CC)CC [Disulfiram] (67.4445 µM) | 0.876 |

— the supplement of paper PMC3342239
